# In all, about 35,000 sequences were measured (“fluorescence intensity (a.u.)”: median about 10,000, highest 2% from about 52,000 on). The full list was thinned out, with the highest values kept by preference.
# Target: T1, OsWOX13 (Oryza sativa, UniProt Q5QMM3 1-267)
# T1 sequence: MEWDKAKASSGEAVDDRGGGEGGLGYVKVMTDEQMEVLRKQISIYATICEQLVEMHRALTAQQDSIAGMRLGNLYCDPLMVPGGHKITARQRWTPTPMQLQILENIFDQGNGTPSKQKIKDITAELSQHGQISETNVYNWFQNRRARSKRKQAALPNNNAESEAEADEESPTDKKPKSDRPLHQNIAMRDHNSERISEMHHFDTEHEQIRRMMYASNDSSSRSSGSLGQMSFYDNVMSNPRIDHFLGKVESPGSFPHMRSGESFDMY
# Test: protein-binding microarray (RPBM); PBS, 2% BSA, 51.3 ng/ul salmon testes DNA, 50 uM zinc acetate, 200 nM TF, 25 C, 1 h; high values mean tight binding
# Details: protein: recombinant; tags: N-terminal polyhistidine and DsRed monomer fusion (pET32a); label: CyDye5-dUTP incorporated in the synthesized complementary strand; 3' TTTTT single-stranded linker to array surface; dsDNA, one strand shown
# Method in brief: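 For the binding signal, per-feature fluorescence intensity was read in arbitrary units on an Axon 4000B scanner. Before scanning, a 2% BSA-blocked custom Agilent array made double-stranded with Cy5-dUTP was washed after 1 h at 25 °C with 200 nM protein and 50 µM zinc acetate. The proteins were Ni–NTA-purified transcription factors with N-terminal polyhistidine and DsRed fusions, expressed in E. coli BL21-CodonPlus.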
row,Sequence,binding signal
1,TCCAGGTGATGGTAATGATATTGACATGCCCTCATCTAGTCGGAGTCACCTAGTGCAG,3770 fluorescence intensity (a.u.)
2,ATTTGCTAATGACGGATTAATTAGATTTAATAAATTCATCCGGAGTCACCTAGTGCAG,39700 fluorescence intensity (a.u.)
3,GTCATCAATGATTCAGTGTTAACTACTCCATTTCTAGAAACGGAGTCACCTAGTGCAG,3880 fluorescence intensity (a.u.)
4,CAGTGTGATTTAAGAATTTTCAACTGTAAAAGAATAGGAGCGGAGTCACCTAGTGCAG,10000 fluorescence intensity (a.u.)
5,CGAAGATTGAGTCCTTTGAAGCCGAGCTCTCCATGGCCATCGGAGTCACCTAGTGCAG,17100 fluorescence intensity (a.u.)
6,TTGTGATTGATTTCACACCCAAACAACAAGTAGTCAGCTACGGAGTCACCTAGTGCAG,61300 fluorescence intensity (a.u.)
7,GGGCTGTTTAGTTTTGGATTGATTGAGCAATGTAATATAACGGAGTCACCTAGTGCAG,22200 fluorescence intensity (a.u.)
8,TAGATAGATAGATAGATATAGTTGGTGTGTTTGACCCTAGCGGAGTCACCTAGTGCAG,36400 fluorescence intensity (a.u.)
9,TTGGACACTAATTATAAATATTAAATATAGACTATTAATACGGAGTCACCTAGTGCAG,4640 fluorescence intensity (a.u.)
10,TAAGGCAGAAAACCAAGGCCTTGACATTTCTTTTAGGACACGGAGTCACCTAGTGCAG,65000 fluorescence intensity (a.u.)
11,CCAAATTAAGTGGAAATTAATTTGCAAGCTGAGAACGATGCGGAGTCACCTAGTGCAG,55000 fluorescence intensity (a.u.)
12,TAAACTGATATAAGTGCCTAAATTTGGATTGAGGGTGGTGCGGAGTCACCTAGTGCAG,8300 fluorescence intensity (a.u.)
13,CTCAAAAGTTTGGGTTGATCGATCATTTGCCTACCGAAACCGGAGTCACCTAGTGCAG,65500 fluorescence intensity (a.u.)
14,AAGATAAAATGTATGATTGTATGCCTAATTTGAATAGTGGCGGAGTCACCTAGTGCAG,15900 fluorescence intensity (a.u.)
15,GCGTAATTAGGCGGAGAGATTATAGGGAGAGAGATCGCGACGGAGTCACCTAGTGCAG,16700 fluorescence intensity (a.u.)
16,CGGGCTTCTTGATTTGCGGATTGTTGTTGTGGATCGCCAGCGGAGTCACCTAGTGCAG,5040 fluorescence intensity (a.u.)
17,TTAATTGATTGATTGATTGATTAATCCGTTGTGAATCTAACGGAGTCACCTAGTGCAG,61500 fluorescence intensity (a.u.)
18,ACATGTTTTATCAATTAGTAGTATGGGCATATTACTAGTGCGGAGTCACCTAGTGCAG,17800 fluorescence intensity (a.u.)
19,CTGACTGGCTCTGATTAATTAATTGATGATCGATCGAGCGCGGAGTCACCTAGTGCAG,49800 fluorescence intensity (a.u.)
20,CCAATTGACTATATATAACATAGTACTTGCTAGCTTAATTCGGAGTCACCTAGTGCAG,3640 fluorescence intensity (a.u.)
21,CAGGACTAATTGGGGTTGCAAACTGGGACTACAAACTACTCGGAGTCACCTAGTGCAG,28300 fluorescence intensity (a.u.)
22,AAGCTTCCTTTGATTGATCCGACTCCACCAAGAACACGATCGGAGTCACCTAGTGCAG,22000 fluorescence intensity (a.u.)
23,ACTTCTATAATATATGTAAATTACCTTTTGGCTTTGCTGACGGAGTCACCTAGTGCAG,4500 fluorescence intensity (a.u.)
24,TGGTGGTGGCTGGCGGCGGGGAGGATGAGAACGAGAGAAGCGGAGTCACCTAGTGCAG,3920 fluorescence intensity (a.u.)

row,Sequence,binding signal
1,GGCCGATTGATTGGGTCCGAGTAATCTCGGAAATGTGGGGCGGAGTCACCTAGTGCAG,53600 fluorescence intensity (a.u.)
2,TACTACTAATTATTGTCTTCTTAGTAATCACCAAGTGTGCCGGAGTCACCTAGTGCAG,20700 fluorescence intensity (a.u.)
3,ATAATAGATTTGGTCAAAATTTATCGAAAACCGATCGAAACGGAGTCACCTAGTGCAG,13200 fluorescence intensity (a.u.)
4,TTACAAGACTTTCAATTATTATCCACATTTATATAGATGTCGGAGTCACCTAGTGCAG,7150 fluorescence intensity (a.u.)
5,AAGAATTGATAGATGAAACGTGATTAGATACTAACTATACCGGAGTCACCTAGTGCAG,41200 fluorescence intensity (a.u.)
6,TCTAATGATGATTGTAAGCCGTACAATTTACTAAAAGATACGGAGTCACCTAGTGCAG,15000 fluorescence intensity (a.u.)
7,AAGTTGATTACTTAAACTGATTGACAGGGAGGCGGTTGAACGGAGTCACCTAGTGCAG,56600 fluorescence intensity (a.u.)
8,TTTGATCAAAATCAAAACGTCTTATAACCTGAAACGGAGGCGGAGTCACCTAGTGCAG,4210 fluorescence intensity (a.u.)
9,ACAAATTGGTCACTGGCTGAATAGTTTCTACATCAGTTAACGGAGTCACCTAGTGCAG,6570 fluorescence intensity (a.u.)
10,CTTAATTACTATTCCCTCCGTCATACAATATAAGAGATTTCGGAGTCACCTAGTGCAG,22500 fluorescence intensity (a.u.)
11,TCTTTACTTAATTAATTTGATGCATGTATGCCAGGATTTGCGGAGTCACCTAGTGCAG,35800 fluorescence intensity (a.u.)
12,GTGTTGAATGCACTGATTTGTTCAGTGTCTGAGATTGATGCGGAGTCACCTAGTGCAG,13100 fluorescence intensity (a.u.)
13,GATCAAATTAATAGGTAACCCGCTGGTCAAACCTATGGGTCGGAGTCACCTAGTGCAG,18000 fluorescence intensity (a.u.)
14,GCTCGATTGGATAATTCTTCTGCATAACTAGCCAGTGGAGCGGAGTCACCTAGTGCAG,26800 fluorescence intensity (a.u.)
15,ATCAAATCATATGTTAGATTGATCCTTCAATTAGTTAATTCGGAGTCACCTAGTGCAG,24400 fluorescence intensity (a.u.)
16,AACTAAAATTACATATGTAAATTTAGTTGATATGACATGTCGGAGTCACCTAGTGCAG,24600 fluorescence intensity (a.u.)
17,CCAATCACATTCACTTTTACAGTTTAGCCCCACCCTCTCCCGGAGTCACCTAGTGCAG,4980 fluorescence intensity (a.u.)
18,TATTGATTTAATGAAACTAATTTGGTATTATAAATATTACCGGAGTCACCTAGTGCAG,32200 fluorescence intensity (a.u.)
19,AGTGATAAATTTGAGTGATTACTATATGACACCGTTGTGTCGGAGTCACCTAGTGCAG,55700 fluorescence intensity (a.u.)
20,ATAATAAATATATTTACATTTAGACCCTCGATGTGTCATCCGGAGTCACCTAGTGCAG,3230 fluorescence intensity (a.u.)
21,ATAATTGGTAAAGATGGATTCAAAATATTATTAATAATTGCGGAGTCACCTAGTGCAG,26200 fluorescence intensity (a.u.)
22,ATACACCAGTTGATTATAATGACAGTGATATTATGGTGGACGGAGTCACCTAGTGCAG,17800 fluorescence intensity (a.u.)
23,TGAGTAATTGATAGTGACACGGCTATCCAACCAATCCAGGCGGAGTCACCTAGTGCAG,65100 fluorescence intensity (a.u.)

# From PMC7819943, “Rice protein-binding microarrays: a tool to detect cis-acting elements near promoter regions in rice”
